Results from PubChem BioAssay (NCATS).
This is one part of the list. Inconclusive results are not listed. Values without a mark were called inactive. The source made the active and inactive calls. Calls follow the shape of the dose curve; as a rule, active = well fitted curve in the direction sought with a large enough effect; inconclusive = small, poorly fitted or top-dose-only effect, or another doubt; inactive = no such curve, though single readings can be large; an effect the other way counts as inactive or inconclusive.
Potency is read from the fitted curve at half-maximal effect.

What follows are compounds tested against DNA polymerase eta (Homo sapiens) (UniProt Q9Y253) (assay: qHTS for Inhibitors of Polymerase Eta: Confirmatory Assay for Cherry-picked Compounds (AID 720502)). Conditions: Pol eta primer extension, TAMRA/BHQ fluorescence, 10 min.
DNA polymerase eta (Homo sapiens), sequence (Q9Y253 whole entry, looked up): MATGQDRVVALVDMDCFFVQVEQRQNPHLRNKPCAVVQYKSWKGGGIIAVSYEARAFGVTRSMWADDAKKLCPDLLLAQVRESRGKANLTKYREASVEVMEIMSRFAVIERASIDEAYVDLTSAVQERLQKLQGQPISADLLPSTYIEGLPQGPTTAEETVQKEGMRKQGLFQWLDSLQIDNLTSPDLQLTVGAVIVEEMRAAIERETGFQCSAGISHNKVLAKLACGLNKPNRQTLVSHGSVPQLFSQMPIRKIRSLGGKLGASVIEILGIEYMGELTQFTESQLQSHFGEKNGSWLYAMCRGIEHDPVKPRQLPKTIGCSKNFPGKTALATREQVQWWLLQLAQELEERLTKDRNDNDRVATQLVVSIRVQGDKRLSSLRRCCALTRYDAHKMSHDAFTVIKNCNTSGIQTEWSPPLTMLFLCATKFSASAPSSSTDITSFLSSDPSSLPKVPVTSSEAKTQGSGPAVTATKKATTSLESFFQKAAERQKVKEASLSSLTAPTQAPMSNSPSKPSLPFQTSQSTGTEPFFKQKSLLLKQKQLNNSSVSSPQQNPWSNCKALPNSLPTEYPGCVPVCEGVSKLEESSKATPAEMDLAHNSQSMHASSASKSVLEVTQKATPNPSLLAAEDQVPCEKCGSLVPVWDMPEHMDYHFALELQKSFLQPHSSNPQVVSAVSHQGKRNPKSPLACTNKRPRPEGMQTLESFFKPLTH
How it was run: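 Pol eta 10 nM; substrate 50 nM final (unlabeled primer, TAMRA reporter, BHQ-2 template); preincub. 15 min RT; reads t=0 and t=10 min at ex525/em598.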
With `NC(CSC(c1ccccc1)(c1ccccc1)c1ccc(-c2ccccc2)cc1)C(=O)O` (stereo not drawn) the Potency was 75.7 µM (active).
In the case of `CCOc1cccc2c1N[C@@H](c1ccc(C(=O)O)cc1)[C@H]1CC=C[C@@H]21`, the Potency is reported as 7.57 µM (active).
In the case of `Cc1oc2c(C)c3oc(=O)c(CC(=O)N[C@@H](CC(C)C)C(=O)N[C@@H](Cc4ccccc4)C(=O)O)c(C)c3cc2c1C`, the Potency is reported as 47.8 µM (active).
With `CN1CCN(CCCNC(=O)c2ccc(/C=C3\Oc4ccccc4N(Cc4ccc(Cl)cc4)C3=O)cc2)CC1` the Potency was 19 µM (active).
`N#C/C(=C\C1=C(N2CCOCC2)C(=C\c2ccccc2)/CC1)C(=O)Nc1ccccc1F` was tested, and the Potency was 30.1 µM (active).
For `CCOc1ccccc1/C=c1\sc2nc(-c3ccco3)nn2c1=O`, the Potency was 60.1 µM (active).
For `Cc1ccc(-c2nn(-c3ccccc3)cc2/C=C2\SC(=S)N(CCCCCC(=O)O)C2=O)o1`, the Potency was 75.7 µM (active).
`COc1ccccc1C(=O)N/C(=C/c1ccco1)C(=O)Nc1ccc(C(=O)O)cc1` was tested, and the Potency was 53.6 µM (active).
`COC(=O)Cc1cc(=O)n(-c2nc3ccccc3s2)[nH]1` was tested, and the Potency was 84.9 µM (active).

The compounds below were run against RecQ-like DNA helicase BLM (Homo sapiens) (UniProt P54132) (assay: qHTS for Inhibitors of WRN Helicase: BLM Helicase Counterscreen for WRN Inhibitors (AID 720503; also: nearly all actives have a fitted effect of over 60% in size;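 as to activity change, negative = inhibition: plate controls were DMSO vehicle for no effect and enzyme-free control wells for full effect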)). Conditions: Recombinant BLM helicase DNA unwinding, red fluorescence; series mostly up to 57.1 µM; activity change, negative = inhibition: at the top concentration.
RecQ-like DNA helicase BLM (Homo sapiens), sequence (P54132 whole entry, looked up): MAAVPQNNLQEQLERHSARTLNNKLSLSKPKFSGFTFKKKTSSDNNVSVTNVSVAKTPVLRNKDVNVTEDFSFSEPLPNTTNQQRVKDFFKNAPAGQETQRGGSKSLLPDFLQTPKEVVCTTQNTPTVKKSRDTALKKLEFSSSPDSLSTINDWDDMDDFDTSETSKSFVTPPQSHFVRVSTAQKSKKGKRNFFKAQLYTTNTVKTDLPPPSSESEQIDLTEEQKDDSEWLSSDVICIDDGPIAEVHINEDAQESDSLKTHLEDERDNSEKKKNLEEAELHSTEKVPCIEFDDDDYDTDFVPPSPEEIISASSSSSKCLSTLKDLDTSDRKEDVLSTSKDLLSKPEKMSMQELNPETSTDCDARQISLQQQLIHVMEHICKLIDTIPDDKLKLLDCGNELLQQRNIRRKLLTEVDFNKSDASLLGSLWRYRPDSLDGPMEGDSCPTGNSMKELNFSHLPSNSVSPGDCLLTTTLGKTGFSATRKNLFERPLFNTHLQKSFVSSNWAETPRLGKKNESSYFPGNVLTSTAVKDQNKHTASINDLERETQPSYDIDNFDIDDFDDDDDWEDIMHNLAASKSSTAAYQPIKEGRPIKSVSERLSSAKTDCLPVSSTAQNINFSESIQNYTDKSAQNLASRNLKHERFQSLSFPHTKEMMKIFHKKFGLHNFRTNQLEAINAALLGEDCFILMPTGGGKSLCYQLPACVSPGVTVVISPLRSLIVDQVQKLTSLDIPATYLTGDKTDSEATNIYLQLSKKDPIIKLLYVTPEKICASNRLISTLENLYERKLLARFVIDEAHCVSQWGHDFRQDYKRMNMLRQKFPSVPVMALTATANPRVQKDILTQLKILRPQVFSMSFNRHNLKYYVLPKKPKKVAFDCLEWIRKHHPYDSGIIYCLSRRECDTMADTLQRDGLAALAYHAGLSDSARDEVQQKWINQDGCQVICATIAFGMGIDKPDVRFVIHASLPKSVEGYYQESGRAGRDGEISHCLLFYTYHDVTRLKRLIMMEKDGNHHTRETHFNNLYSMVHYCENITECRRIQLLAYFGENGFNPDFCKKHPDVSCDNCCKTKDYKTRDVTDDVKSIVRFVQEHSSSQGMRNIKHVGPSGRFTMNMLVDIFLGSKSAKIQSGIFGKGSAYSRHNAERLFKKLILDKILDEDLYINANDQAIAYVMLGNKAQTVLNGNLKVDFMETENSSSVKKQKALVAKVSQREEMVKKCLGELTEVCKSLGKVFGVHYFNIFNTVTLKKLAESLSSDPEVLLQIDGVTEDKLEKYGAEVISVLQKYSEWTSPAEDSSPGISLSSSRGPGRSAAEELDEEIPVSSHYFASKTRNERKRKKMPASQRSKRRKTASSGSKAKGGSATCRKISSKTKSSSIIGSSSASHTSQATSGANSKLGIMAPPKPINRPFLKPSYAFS
How it was run: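 Reactions were started with 100 nM DNA substrate and 2 mM ATP (final) after compound and 1 nM BLM stood 15 min at room temperature in Tris-HCl pH 8.0 buffer with NaCl, MgCl2, DTT and Tween-20. Two red-fluorescence reads 15 min apart were normalized against DMSO and no-enzyme wells.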
In the case of `CCc1ccc2nc3sc(C(=O)Nc4nnc(CC)s4)c(N)c3cc2c1`, the Potency is reported as 10.8 µM (active).
In the case of `Cc1ccc(-c2nc(SCc3ccc(Br)cc3)n3[nH]c(=O)cc3n2)cc1`, the Potency is reported as 4.82 µM (active).
With `CCN(CC)CCOc1ccc2c(c1)C(=NNC(=O)c1ccccn1)c1cc(OCCN(CC)CC)ccc1-2` the “activity change, negative = inhibition” value was -96.5%.
In the case of `N#C/C(=C\C1=C(N2CCOCC2)C(=C\c2ccccc2)/CC1)C(=O)Nc1ccccc1F`, the Potency is reported as 21.5 µM (active).
